# The supplement of paper PMC11417369
# The full ranking holds about 25,000 sequences; the median of “ln(normalized median fluorescence intensity)” is about 6.7, and the highest 2% start at about 10. This is one part of a sample in which the highest values are shown more often than they occur.
# Tested on: PfHDP1 homeodomain (GST-tagged)
# Test: gcPBM binding intensity (ln(normalized median fluorescence intensity)); higher = stronger DNA binding
# In short: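 An Agilent 4 × 180k array carrying primer-extended double-stranded 36-bp intergenic genomic probes and negative controls received GST-tagged P. falciparum DNA-binding domains expressed in E. coli, about 25 μg on average, for 1 h. The binding buffer contained 1× PBS, 1% milk, 0.2 mg/ml BSA, 0.5% salmon testes DNA and 0.03% Triton X-100. Binding intensity is the top Masliner-normalised natural-log median intensity across replicate spots of either probe orientation, read after Alexa488 anti-GST antibody staining and a 488 nm scan.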
row,Sequence,gcPBM binding intensity (ln)
1,CTCTTCTATATATAAGCATGCATTCATAATAATTTA [TGCATGCA_site679],7.04
2,CACACGCACAGACACACACACACACGGATATAAATA [CACACA_site6301],7.76
3,ATAATATTATACTTTGCACACATCTGAAATGACATA [CACACA_site3952],10.4
4,CATTATATGATTTATGTGCACATTCATTTATTTTAA,10.8
5,TAATTATGCAGACACACACACACACCCAACTAAAAA [CACACA_site2569],7
6,TGTATGTATTTTCAATGTACATAAAAAAAAAAAAAA [XGTACX_site4397],6.71
7,TATATGTATGTTTGTGTGCACACATAAATATTATAT,10.5
8,TATTAATAAATATGTTTACACACGAAAATACATTTT [CACACA_site1012],6.35
9,AAATAAAGAATATAAATACACACTTAAATATATATT [CACACA_site4007],6.44
10,AACAACTATTAATTTACACACATGTATATATTTTAC [CACACA_site3116],6.82
11,ATATTTAAATTTTGCACACGCATATGAAATTAGGAC [CACACA_site1035],10.5
12,CATATTTCTTTATTGGCACACATTTTTTCAATTATA [CACACA_site1618],6.87
13,ACTAAAAAATATATATGTACATAATAATATATTATT [XGTACX_site1260],6.66
14,ATGTATGTATAATATACACACTCACAAGCATTCAAA [CACACA_site4306],6.75
15,TTATGTCATAAATGCACACATATATATATACATATA [CACACA_site1588],10.5
16,ATATATATATATATATGTACATATTATTAATAATAT [XGTACX_site6667],9.32
17,TATATATATAATATTGCACACAAAATTAAAAGTAAA [CACACA_site7889],9.61
18,TATAATGTATGTAGTGCACACCTCTATAATATATTA [CACACA_site8560],9.5
19,TTTTTTTTTTTTTTGTGTACATATAATGCACATTAT [XGTACX_site6505],10.1
20,AATATATTTGTGTATGTGCGCAGTGTGTAATTTATT [GTGCAC_site9765],7.92
21,ATATTTTACATATTTGCACACATATATTTAAATACA [CACACA_site4628],10.3
22,ATTATATTTATGTTGGTGCATTATACATGAAATTTA,10.5
23,TTTATTAAAATATTCTCACACACCAAAATATGTATG [CACACA_site932],6.42
24,AAAATATTCACGTGTACATATATATATATATATTAT [TGCATGCA_negctrl_site192],6.96
25,CCTTGTCTTTTTTTTTTTTTTTTTTCTTCTTATTTT [GTGCAC_negctrl_site523],6.24
26,GATATATAATATAATACACACATTTTATGAATGTAA [CACACA_site24],6.54
